Among all 360,000 compounds or so, about 9,100 (2.5%) were called active. About 4% were inconclusive and are not listed. For the sample, actives were picked, then their nearest neighbours and some compounds at random. Values without a mark were called inactive. Cut-off read from the data, not from the text of the source: active = max response below about -50%; inconclusive = no clear call, values can overlap the other calls; inactive = above that.
Biological target: D(3) dopamine receptor (Homo sapiens) (UniProt P35462)
Sequence (P35462 whole entry, looked up): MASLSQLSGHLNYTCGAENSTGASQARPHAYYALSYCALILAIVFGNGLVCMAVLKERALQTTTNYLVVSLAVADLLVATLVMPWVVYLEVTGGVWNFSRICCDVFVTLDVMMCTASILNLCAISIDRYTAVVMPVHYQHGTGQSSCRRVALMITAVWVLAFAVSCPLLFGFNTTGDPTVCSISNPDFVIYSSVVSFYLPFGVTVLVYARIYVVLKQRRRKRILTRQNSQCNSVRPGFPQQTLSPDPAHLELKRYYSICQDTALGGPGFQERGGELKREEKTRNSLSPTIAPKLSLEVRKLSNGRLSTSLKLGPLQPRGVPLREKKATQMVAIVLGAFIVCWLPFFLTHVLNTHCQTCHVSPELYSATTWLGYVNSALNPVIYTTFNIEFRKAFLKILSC
Experiment: qHTS of D3 Dopamine Receptor Antagonist: qHTS
Details: D3R cells, DiscoveRx beta-arrestin luminescence, antagonist mode; hits give low values
Text: D3 DARs represent a very important target for the treatment of several neuropsychiatric disorders. Indeed, one of the most promising therapeutic applications for the D3 DAR is in the area of addiction and related disorders. […] These findings have been observed with a number of addictive substances including cocaine, amphetamine, nicotine, and alcohol. […] Antagonism of the D3 DAR may also be therapeutic in the treatment of schizophrenia or psychosis. […] Since the D3 DAR is expressed in areas of the CNS associated with the control of mood and emotion, it has been hypothesized that selective antagonism of the D3 DAR may be effective in treating psychosis without inducing the motor side effects typically seen with D2 DAR antagonists.
This part of the project aims to discover novel antagonist.
NIH Chemical Genomics Center [NCGC]
NIH Molecular Libraries Probe Centers Network [MLPCN]
Assay Submitter (PI): David Sibley, NINDS
Freshly passaged cells are plated in 1536 well white, solid bottom plates at a density of 1500 cells/well in 3microl of complete media. After an overnight incubation at 37 degrees C in 5% CO2, cells are loaded with 23nl of test compound from the compound library (as well as dopamine controls) using a 1536 pintool and incubated at 37 degrees C for 90 minutes. Two microliters of DiscoveRx reagent is then added to all cells, and they are incubated for an additional 30 - 60 minutes at room temperature. Following incubation, luminescence is measured on a ViewLux CCD-based luminometer reader using a 20 sec exposure time.
% is set by controls: 0 for no effect and ±100 for the full control effect.

**Q.** Which max response, negative = inhibition does the source give for Cc1ccc(C2CN(C)CC2C(=O)c2ccc(F)cc2)cc1 (configuration not stated) here?
**A.** -102% (active)

**Q.** Cc1nc2nc(C)c(CCC(=O)N3CCC4(CC3)OCCO4)c(C)n2n1 was tested. Which max response, negative = inhibition did it give?
**A.** -10.8%

**Q.** For Cc1ccc(Cn2nnnc2CN2CCC(n3nnc4ccccc43)CC2)cc1, which max response, negative = inhibition is on record?
**A.** -69% (active)

**Q.** Which max response, negative = inhibition does the source give for CC(C)Oc1cccc(C(=O)C2CCCN(C3CCOCC3)C2)c1 (configuration not stated) here?
**A.** -5.82%

**Q.** With Cc1ccsc1C(=O)C1CCCN(Cc2ccc(O)cc2)C1 (configuration not stated) as the compound, how does the max response, negative = inhibition read?
**A.** -22.3%

**Q.** CCn1cc(CN2CCCC(C(=O)c3cccc(C(F)(F)F)c3)C2)cn1 (configuration not stated) was tested. Which max response, negative = inhibition did it give?
**A.** -84.1% (active)

**Q.** With CC(=O)NC(=O)NC(C)Cc1ccccc1 (configuration not stated) as the compound, how does the max response, negative = inhibition read?
**A.** 0%

**Q.** Which max response, negative = inhibition does the source give for Cc1cc(=O)oc2c(C)c(OCC(=O)N3CCN(Cc4ccc5c(c4)OCO5)CC3)ccc12 here?
**A.** 0.853%

**Q.** How did the max response, negative = inhibition turn out when Cc1cc2ccccn2c1C(C[N+](=O)[O-])c1c(F)cccc1Cl (configuration not stated) was run?
**A.** -52.4% (active)

**Q.** Which max response, negative = inhibition does the source give for Cc1ccc(Cn2c(C)c3cnn(CC(=O)N4CCC5(CC4)OCCO5)c(=O)c3c2C)cc1 here?
**A.** 3.94%

**Q.** How did the max response, negative = inhibition turn out when Cc1cc(C)cc(NC(=S)NC2CC3CCCC(C2)N3Cc2cccs2)c1 (configuration not stated) was run?
**A.** -81.8% (active)

**Q.** For COc1cccc(CN2CCCC(C(=O)c3ccccc3SC)C2)c1O (configuration not stated), which max response, negative = inhibition is on record?
**A.** -25.9%

**Q.** How did the max response, negative = inhibition turn out when Fc1cccc(F)c1CN1CCN(Cc2c(F)cccc2F)CC1 was run?
**A.** -59.3% (active)

**Q.** With O=[N+]([O-])c1ccc(C2C3C(c4ccccc4)=NC4(CCCCC4)N32)cc1 (configuration not stated) as the compound, how does the max response, negative = inhibition read?
**A.** 4.9%

**Q.** COc1ccc(N=Cc2c(O)n(C)c(=O)[nH]c2=O)cc1 was tested. Which max response, negative = inhibition did it give?
**A.** -8.25%

**Q.** How did the max response, negative = inhibition turn out when COC1=C[C@@H]2[C@@H]3Cc4ccc(OC)c(O)c4[C@]2(CCN3C)CC1=O was run?
**A.** 2.57%

**Q.** For O=C(COC(=O)Cc1ccccc1)Nc1ccc(F)cc1, which max response, negative = inhibition is on record?
**A.** 6.49%

**Q.** With CCOc1ccc(CN(CCCl)CCCl)cc1C(=O)OC as the compound, how does the max response, negative = inhibition read?
**A.** -27.4%

**Q.** Which max response, negative = inhibition does the source give for Cc1cccc(NC(=O)N2CC3CC(C2)c2cccc(=O)n2C3)c1 (configuration not stated) here?
**A.** 8.44%

**Q.** CCOC(=O)CC(SP1(=S)OCC2(CCCCO2)C(C2CCCCO2)O1)C(=O)OCC (configuration not stated) was tested. Which max response, negative = inhibition did it give?
**A.** 0.24%

**Q.** How did the max response, negative = inhibition turn out when CCOC(=O)[C@]12Cc3ccccc3[C@H]1N(C1CCCCC1)C(=O)c1cc(OC)ccc12 was run?
**A.** -14.9%

**Q.** With c1cncc(CNCCc2c[nH]c3ccccc23)c1 as the compound, how does the max response, negative = inhibition read?
**A.** 14.8%

**Q.** CC(C)n1c(=O)c(C=Nc2ccc(Br)cc2)c(O)n(Cc2ccco2)c1=O was tested. Which max response, negative = inhibition did it give?
**A.** -0.258%

**Q.** C[C@]12CCC3C(CC[C@H]4[C@H](O)[C@H](O)CC[C@]34C)C1CC[C@@H]2O (some centres not stated) was tested. Which max response, negative = inhibition did it give?
**A.** 2.6%

**Q.** Which max response, negative = inhibition does the source give for COc1ccc(C(=O)C2CN(C)CC2C(=O)c2ccc(OC)cc2)cc1 (configuration not stated) here?
**A.** -1.15%

**Q.** For COc1ccc2c(c1O)-c1cccc3c1[C@@H](C2)N(C)CC3, which max response, negative = inhibition is on record?
**A.** -64.4% (active)

**Q.** Which max response, negative = inhibition does the source give for C[C@H]1CN([C@@H](C)CO)C(=O)CCCn2nncc2CO[C@H]1CN(C)C(=O)Oc1cccc2ccccc12 here?
**A.** 27%

**Q.** With COc1ccccc1CN1CCN(C(=O)Cc2ccccc2)CC1 as the compound, how does the max response, negative = inhibition read?
**A.** -24%

**Q.** With c1cncc(CNC2=NCCC2)c1 as the compound, how does the max response, negative = inhibition read?
**A.** -0.0969%

**Q.** Which max response, negative = inhibition does the source give for O=c1[nH]c2ccccc2n1C1CCN(C(c2ccccc2)c2nnnn2Cc2ccccc2)CC1 (configuration not stated) here?
**A.** 71.4%

**Q.** For Cn1cc(C(=O)OCC(=O)N2CCCC2)c2ccccc21, which max response, negative = inhibition is on record?
**A.** 0%

**Q.** With c1ccc(C(CN2CCCCC2)c2ccccc2)cc1 as the compound, how does the max response, negative = inhibition read?
**A.** 5.85%

**Q.** With O=C(O)C1CSC(c2cccnc2)N1 (configuration not stated) as the compound, how does the max response, negative = inhibition read?
**A.** -75.1% (active)

**Q.** For O=c1[nH]c2ccccc2n1C1CCN(C(c2ccnc3ccccc23)c2nnnn2Cc2ccccc2)CC1 (configuration not stated), which max response, negative = inhibition is on record?
**A.** 9.58%

**Q.** Which max response, negative = inhibition does the source give for CC1CCC(N(C)C2CCN(C)CC2)CC1 (configuration not stated) here?
**A.** -17.4%

**Q.** With Fc1ccc(N2CCN(Cc3ccc4c(c3)OCO4)CC2)cc1 as the compound, how does the max response, negative = inhibition read?
**A.** -111% (active)

**Q.** With Oc1cc2c(cc1CN1CCN(c3ccccc3)CC1)OCO2 as the compound, how does the max response, negative = inhibition read?
**A.** -71.5% (active)

**Q.** With COc1c(O)ccc2c1-c1c3c(cc4c1C(C2)N(C)CC4)OCO3 (configuration not stated) as the compound, how does the max response, negative = inhibition read?
**A.** -20.5%

**Q.** With Clc1ccc2nc3c(c(-c4ccccc4)c2c1)CNCC3 as the compound, how does the max response, negative = inhibition read?
**A.** -1.49%

**Q.** Which max response, negative = inhibition does the source give for O=C1NC(=O)C(Cc2ccccc2)C(=O)N1 here?
**A.** 4.35%

**Q.** Which max response, negative = inhibition does the source give for C=CCN1C(=O)NC(=O)/C(=C/c2ccc(OCC(=O)Nc3ccc(C)cc3)cc2)C1=O here?
**A.** -2.43%

**Q.** For COc1cc(C(c2c(O)c3ccccc3oc2=O)c2c(C)n(C)n(-c3ccccc3)c2=O)ccc1O (configuration not stated), which max response, negative = inhibition is on record?
**A.** 9.1%

**Q.** Which max response, negative = inhibition does the source give for c1cc2c(cc1C1OCC3C(c4ccc5c(c4)OCO5)OCC13)OCO2 (configuration not stated) here?
**A.** 1.57%

**Q.** Which max response, negative = inhibition does the source give for CCOC(=O)C(O)(c1ccc(NC(=O)c2ccco2)c(OC)c1)C(F)(F)F (configuration not stated) here?
**A.** 44%

**Q.** Which max response, negative = inhibition does the source give for CC(=O)NCC1=C(c2ccc3ccccc3c2)C[C@@H]2CC[C@H]1N2Cc1ccco1 here?
**A.** -16.9%

**Q.** How did the max response, negative = inhibition turn out when Cc1cccc(-n2c(C)nc3cc(C(=O)N4CCC5(CC4)OCCO5)ccc32)c1 was run?
**A.** -5.12%

**Q.** Which max response, negative = inhibition does the source give for CCOc1cccc(=NC2CCCCC2)c2c(C)[nH]c(C)c12 here?
**A.** 13.5%
